# KCC2 mod – KCC2 cotransporter modulators, thallium flux, primary screen, cell-based, HEK293 KCC2, FluoZin-2 fluorescence, MLSMR. Solute carrier family 12 member 5 (Homo sapiens), Q9H2X9. KCC2 cells, thallium flux FluoZin-2 fluorescence. B-score of Tl+ flux slope (higher = more flux/activation; lower = inhibition) at 10 µM. actives 2.2% (n = 190,000);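 active = thallium flux slope and its plate-corrected score both differing from the plate sample mean at a set confidence after two filtering rounds, in either direction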;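 also: slope of fluorescence scaled to starting intensity during 10 to 20 s after thallium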
# WT yeast gro inh – growth inhibition of WT strain, primary screen, mitochondrial fusion inhibitor project, WT and mutant strains, chemical genetic; inhibition, % at 10 µM; AID 1362, 2008; mitochondrial fusion phenotypic screen; actives 2.1% (n = 190,000); in the data active = inhibition above about 58%; tested in S. cerevisiae
# Calpain2 inh – inhibitors of pig calpain II, primary screen, biochemical, fluorogenic peptide substrate, 1536-well. purified calpain II, 30 min. inhibition, % at 16 µM. actives 0.37% (n = 220,000);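 active = inhibition above about 50%, limit read from the data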
# L major viab – Leishmania major promastigote growth inhibition, primary screen. inhibition, % at 10 µM. actives 9% (n = 200,000). Leishmania major promastigotes, resazurin fluorescence viability; in the data active = inhibition above about 50%;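 also: promastigotes grown with compound for 44 hours at 28 °C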
# ROMK mod – ROMK potassium channel modulators, primary screen, cell-based, thallium flux, MLSMR library; ATP-sensitive inward rectifier potassium channel 1 (Homo sapiens), P48048; Tet-inducible ROMK, thallium flux fluorescence; actives lie on both sides; B-score at 10 µM; actives 2% (n = 130,000); AID 1918, 2009;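 active = signal ratio slope over the read window, or its plate-corrected B-score, at least 3 SD from the plate mean, either direction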;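 also: B-score of the F/F0 ratio slope over 7 to 12 s after thallium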
# Target sequence (P48048 whole entry, looked up): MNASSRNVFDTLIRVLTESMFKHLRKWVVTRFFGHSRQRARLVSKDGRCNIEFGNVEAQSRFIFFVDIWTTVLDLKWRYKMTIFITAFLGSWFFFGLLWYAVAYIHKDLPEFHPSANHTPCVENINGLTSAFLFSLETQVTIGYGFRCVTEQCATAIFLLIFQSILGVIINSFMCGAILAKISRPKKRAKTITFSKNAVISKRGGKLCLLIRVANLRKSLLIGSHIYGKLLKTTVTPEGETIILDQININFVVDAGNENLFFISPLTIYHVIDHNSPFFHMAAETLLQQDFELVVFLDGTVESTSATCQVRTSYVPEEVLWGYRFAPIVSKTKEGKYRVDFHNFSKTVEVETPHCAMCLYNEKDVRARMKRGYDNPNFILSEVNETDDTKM
# An asterisk follows results filed as active; · = no result shown. Sampled rows, rich in hits. Any-hit rate of the full collection: about 12%.
SMILES,KCC2 mod,WT yeast gro inh,Calpain2 inh,L major viab,ROMK mod
O=C(c1ccc(Br)o1)N1CCN(c2ccc(F)cc2)CC1,-0.12,13,15,0,·
COc1ccc(OC)c(Cc2nnc(CCC(=O)NC3CCCCCCC3)o2)c1,0.25,-3,4,-7,·
COc1ccc(NC(=O)CN2CCC(NC(=O)C3CCCCC3)CC2)cc1,·,33,-4,70*,-0.22
COc1ccc(OC)c(C2=NNC(=NCc3ccc4c(c3)OCO4)SC2)c1,-1.3,15,19,92*,·
CCOC(=O)N1CCN(S(=O)(=O)c2cccc3nonc23)CC1,0.28,12,-8,-5,·
Cc1cc(Cl)ccc1Oc1ncc(CN2CCN(c3ccccc3)CC2)s1,0.47,64*,-14,-6,0.54
COc1cc(/C=C2/SC(=O)N(Cc3ccccc3)C2=O)ccc1OCc1ccncc1,0.3,-3,-108,92*,0.61
COCC(=O)N1CCC(n2nnc3cc(C(F)(F)F)ccc32)CC1,0.54,-3,-13,-3,-0.28
CCOc1cc(C)c(S(=O)(=O)Nc2ccc(F)cc2)cc1C,·,-4,39,58*,-0.41
CCCCC[C@H](O)/C=C/[C@@H]1[C@@H](CCCCCCC(=O)O)[C@@H](O)C[C@H]1O,-1.5,5,7,-7,·
COc1ccc(-c2ccc(-c3nc4c(c(=O)[nH]c(=O)n4Cc4ccccc4)n3C)o2)c([N+](=O)[O-])c1,0.088,31,10,72*,0.17
Oc1ccc(CNC2CCCCC2)cc1,·,0,3,90*,0.91
Nc1c(C(=O)NC2CCCC2)sc2nc(-c3cccs3)ccc12,0.66,62*,-68,24,-1.2
COC(=O)c1sc(NC(=O)c2c(OC)cccc2OC)c(C#N)c1C,0.47,-1,-23,15,-1.2
CCOC(=O)C1=C(C)C2C3C(=O)N(c4ccc(C)cc4C)C(=O)C3C1(C)C1C(=O)N(c3ccc(C)cc3C)C(=O)C21 (stereo not given),0.39,-1,4,74*,-0.35
C/C=C/c1ccc(OCCCNC(C)CC)c(OC)c1 (stereo not given),·,-11,-38,-3,0.059
COc1cccc(C(C)NC(=O)Nc2cccc(C(F)(F)F)c2)c1 (stereo not given),-0.36,37,28,11,·
CCC(CC)C(=O)Nc1cccc(C(=O)Nc2ccc(S(=O)(=O)Nc3ccc(C)cc3)cc2)c1,·,34,-17,67*,·
O=C(NC1CCCCC1)Sc1ccc(Cl)cc1,·,6,-3,64*,-4.7*
COc1ccc(S(=O)(=O)Nc2ccc(S(=O)(=O)Nc3ccc(F)cc3)cc2)cc1C,0.71,5,-15,8,·
Cc1cc(OCC(=O)Nc2ccncc2)ccc1[N+](=O)[O-],-1.4,1,-19,-12,1.3
Cc1ccc(/C(N)=N/OC(=O)c2ccc(Cl)cc2Cl)cc1,0.32,0,17,85*,1.1
O=c1c2c(-c3ccc([N+](=O)[O-])cc3)csc2nc2n1CCCCC2,·,-7,31,2,-1.6
O=C1OCCN1/N=C/c1ccc([N+](=O)[O-])o1,-0.73,-12,18,93*,·
Cc1noc(C)c1S(=O)(=O)N1CCC(C(=O)NCCN2CCC(C)CC2)CC1,1.1,-10,-11,18,-0.03
SMILES,KCC2 mod,WT yeast gro inh,Calpain2 inh,L major viab,ROMK mod
OC(CCCCN1CCCCC1)c1ccccc1 (stereo not given),0.69,2,-36,54*,0.038
C=CCn1c(SCC(=O)Nc2sccc2C(N)=O)nc2ccccc2c1=O,-1.5,-11,-17,2,·
CCOC(=O)c1c(NC(=O)CCC(=O)N2CCOCC2)sc2c1CC(C)(C)OC2,0.49,-3,-1,97*,·
O=C(CSc1ccc(Cl)cc1)NCc1ccco1,0.29,-2,-11,-8,-0.39
O=C(c1ccc(CSc2nc3ccncc3[nH]2)cc1)N1CCN(c2cccc(Cl)c2)CC1,-1.9,-3,1,33,-3.5*
COc1ccc(C(=O)OCc2csc(C)n2)c(O)c1,0.16,6,22,-1,·
CCOc1ccc(OCCN2CCCCC2)cc1,0.46,-8,-4,1,0.39
Cc1cc(C(=O)Nc2ccc(N3CCCC3)c(Cl)c2)ccc1[N+](=O)[O-],0.33,29,50*,6,0.27
CCCS(=O)(=O)C(=C(Nc1ccccc1)Nc1ccccc1)S(=O)(=O)CCC,·,·,-2,10,1.6
O=C(CCc1ccc(S(=O)(=O)N2CCOCC2)cc1)Nc1ccc2c(c1)OCCO2,-0.84,·,-28,·,·
